For one test, the target named is PLN. Kind of test: pooled miR-30 sensor sort-seq; sequence = guide strand. As to conditions: shRNA.
For TTAATCTTGACCTTTTCACAAA, the sensor-assay potency score (higher = more potent) is -1.35.

Consider TTAGTCTTAATCTTGACCTTTT, for which the sensor-assay potency score (higher = more potent) is -0.719.

TTGTTTTCCTGTCTGCATGGGA yielded a sensor-assay potency score (higher = more potent) of 0.161.

On to TAAGATGAGACAGAAATTGATA, for which the sensor-assay potency score (higher = more potent) was -0.754.

For TTGAGGCTCTTCTTATAGCTGA, the sensor-assay potency score (higher = more potent) was -0.603.

Regarding TTGACGTGCTTGTTGAGGCATT, the sensor-assay potency score (higher = more potent) was -0.832.

In turn, TTTCACAAAGAAACTCTTCTAC displayed a sensor-assay potency score (higher = more potent) of 0.725.

As to TTTAGTCTTAATCTTGACCTTT, the sensor-assay potency score (higher = more potent) is -0.026.

With TTTGACGTGCTTGTTGAGGCAT, the sensor-assay potency score (higher = more potent) is 0.851.

For TAGCTTTTGACGTGCTTGTTGA, the sensor-assay potency score (higher = more potent) is -0.611.

On to TATAGCTGAGCGAGTGAGGTAT, for which the sensor-assay potency score (higher = more potent) is -0.0267.

In the case of TCTGTAGCTTTTGACGTGCTTG, the sensor-assay potency score (higher = more potent) was -0.521.

A further test deals with PLS1. The description is as above. As to conditions: shRNA.
On to TTTATCTGCTTCTTGAAGCATG, for which the sensor-assay potency score (higher = more potent) was -0.495.

In the case of TTAAGAGTCTGATTGACCCATT, the sensor-assay potency score (higher = more potent) is -0.779.

In the case of TTAACAATGCAATCAGAGCTTC, the sensor-assay potency score (higher = more potent) was -0.361.

Regarding TATCTTTGCTTTTTAATTCTTG, the sensor-assay potency score (higher = more potent) was -0.576.

Regarding ATTCCTTTCATTTAGGTCCTGC, the sensor-assay potency score (higher = more potent) was found to be 0.408.

For TTAGTGACACAAACTCTTCAAA, the sensor-assay potency score (higher = more potent) was -0.919.

TGTGCTTATAGATTTATCCTTG yielded a sensor-assay potency score (higher = more potent) of 0.0263.

For TTTAAGAGTCTGATTGACCCAT, the sensor-assay potency score (higher = more potent) was determined as 0.465.

As to TTTGCTTTTTAATTCTTGCATT, the sensor-assay potency score (higher = more potent) was -1.04.

The record behind these values is the OligoGym collection.
Note: reference of the scale not given here.
